# In PubChem BioAssay (NCATS):
# Inconclusive results are not listed. A number with no mark means an inactive call. The source made the active and inactive calls. Calls come from the whole dose curve; as a rule, active = well fitted cell-killing curve with a large enough effect; inconclusive = small, poorly fitted or top-dose-only effect; inactive = flat fitted curve, though single readings scatter.
# Assay: qHTS of pediatric cancer cell lines to identify multiple opportunities for drug repurposing: Primary screen for control Hh wild type fibroblast cells (AID 1347106); note: nearly all actives have a fitted effect of over 55% in size;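 for activity change, negative = cytotoxic: a drop in luminescence marks cytotoxicity and a rise apparent proliferation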
# Settings: Hh wild-type fibroblast viability, CellTiter-Glo luminescence, 48 h; series mostly up to 46 µM; activity change, negative = cytotoxic: at the top concentration
# Procedure, shortened: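 Cells (500-1,000/well) in growth media were settled 5 h at 37 degrees C, then given compounds for 48 h. Viability was read as CellTiter-Glo luminescence. Primary runs used MIPE at 11 points (0.78 nM-46 µM) and NPC at 8 points (0.59 nM-46 µM); follow-ups used 11 points.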
# % is set by controls: 0 for no effect and ±100 for the full control effect; potency is the fitted concentration of half-maximal effect.
Structure (SMILES),"activity change, negative = cytotoxic",Potency
COc1ccc(C(=O)c2c(C)n(CCN3CCOCC3)c3cc(I)ccc23)cc1,3.95%,
Nc1ccc(N=Nc2ccccc2)cc1,-8.57% [at 92.7 µM],
O=S(=O)(F)Cc1ccccc1,-7%,
C=CCON=C(C[C@H]1O[C@@H]2O[C@]3(C)CC[C@@H]4[C@H](C)CC[C@@H]([C@H]1C)[C@@]24OO3)[C@H]1O[C@@H]2O[C@]3(C)CC[C@H]4[C@H](C)CC[C@@H]([C@@H]1C)[C@@]24OO3,-27.7%,
CN1CCN(c2ccc([N+](=O)[O-])c3no[n+]([O-])c23)CC1,-10.9%,
O=C(Nc1ccncc1)C(=O)c1cn(Cc2ccc(Cl)cc2)c2ccccc12,-6.62%,
O=C1C=CC[C@@H]2[C@H]3CCCN4CCC[C@@H](CN12)[C@@H]34,2.37%,
CCc1c(C(=O)C(N)=O)c2c(OCC(=O)O)cccc2n1Cc1ccccc1,2.71%,
COc1ccc2c(c[n+](C)c3c4cc5c(cc4ccc23)OCO5)c1OC,,26.4 µM (active)
Cc1ccccc1-n1c(Cn2ncc3c(N)ncnc32)nc2cccc(C)c2c1=O,-8.42%,
CC(C)[C@]12O[C@@H]1[C@@H]1O[C@]13[C@]1(O[C@H]1C[C@@H]1C4=C(CC[C@@]13C)C(=O)OC4)[C@H]2O,-46.7%,
O=C(N[C@@H](COc1ccc2[nH]c(=O)[nH]c2c1)c1ccccc1)c1cccn(Cc2ccc(F)c(F)c2)c1=O,11.9%,
CC(=CCCC1=CCC(C2=CC(=O)OC2O)OC1O)CCC1=C(C)CCCC1(C)C (centres undefined),2.71%,
CC(=Cc1csc(C)n1)[C@@H]1C[C@H]2O[C@@H]2CCC[C@H](C)[C@@H](O)[C@@H](C)C(=O)C(C)(C)[C@@H](O)CC(=O)O1,-13.1%,
Cc1c(C(=O)Nc2cccc(C(F)(F)F)c2)cc(-c2ccccc2)n1CCCN1CCOCC1,0.0504%,
ClC1=C(Cl)[C@]2(Cl)[C@@H]3[C@@H]4C[C@@H]([C@H]5O[C@@H]45)[C@@H]3[C@@]1(Cl)C2(Cl)Cl,12% [at 92.7 µM],
O=S(=O)(CC1CS1)c1ccc(Oc2ccccc2)cc1 (centres undefined),-5.75%,
CC=C(C)C(=O)N[C@@H](c1ccccc1)[C@@H](O)C(=O)O[C@H]1C[C@@]2(O)[C@@H](OC(=O)c3ccccc3)[C@@H]3[C@]4(OC(C)=O)CO[C@@H]4C[C@H](O)[C@@]3(C)C(=O)[C@H](OC(C)=O)C(=C1C)C2(C)C,-16.3%,
CO/C=C(/C(=O)OC)c1ccccc1Oc1cc(Oc2ccccc2C#N)ncn1,14.3% [at 92.7 µM],
CC(=O)O[C@@]12CO[C@H]1C[C@H](O)[C@@]1(C)C(=O)[C@H](O)C3=C(C)[C@@H](O)C[C@@](O)([C@@H](OC(=O)c4ccccc4)[C@@H]21)C3(C)C,-12.1%,
CC(C)(C)c1cc(C=C(C#N)C#N)cc(Br)c1O,17.7%,
C[C@@H]1CC[C@H]2[C@@H](C)C(=O)O[C@@H]3O[C@@]4(C)CC[C@H]1[C@]32OO4,3.73%,
CC(C)(C)C(O)C(Oc1ccc(Cl)cc1)n1cncn1 (centres undefined),-4.57% [at 92.7 µM],
CC1(C)CC/C(=C/c2ccc(Cl)cc2)C1(O)Cn1cncn1 (centres undefined),5.32% [at 92.7 µM],
S=C(SSC(=S)N1CCCCC1)N1CCCCC1,,1.06 µM (active)
CC[C@H]1C=CC=CC[C@@H](C)[C@H](O)[C@@](C)(O)C(=O)[C@@H](C)[C@H](O)[C@@H](C)C(=O)[C@@H](C)[C@H](O)[C@@H](C)C=CC(=O)O[C@@H]2[C@@H](C)[C@H](CC1)O[C@]1(CC[C@H](C)[C@H](C[C@@H](C)O)O1)[C@H]2C,15.9%,
N#C[C@H](O[C@@H]1O[C@H](CO[C@@H]2O[C@H](CO)[C@H](O)[C@H](O)[C@H]2O)[C@H](O)[C@H](O)[C@H]1O)c1ccccc1,-0.31%,
CCCCCC[C@H]1C(=O)O[C@H](C)[C@H](NC(=O)c2cccc(NC=O)c2O)C(=O)O[C@@H](C)[C@@H]1OC(=O)CC(C)C,4.84%,
CC(=Cc1csc(C)n1)[C@@H]1C[C@H]2O[C@]2(C)CCC[C@H](C)[C@@H](O)[C@@H](C)C(=O)C(C)(C)[C@@H](O)CC(=O)O1,-14.6%,
